# Rows were chosen to be rich in hits. Some 3.6% of all compounds tested hit in one or more screens of this group.
# Pf apPOL block: Pf-apPOL inhibitors, biochemical, fluorescence. Plasmodium falciparum apicoplast DNA polymerase (apPOL). Recombinant Pf-apPOL, molecular beacon fluorescence, 1.5 h. inhibition, % at 10 µM. 0.25% of 210,000 active. AID 1794808, 2022
# mHTT CaM bind: mutant huntingtin-calmodulin interaction inhibitors – biochemical, AlphaScreen, primary screen; AlphaScreen His-mHTT/GST-CaM binding, luminescence; inhibition, % at 15 µM; 3.6% of 190,000 active; AID 1671202, 2021;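 also: 0% = both proteins with DMSO and 100% = one protein alone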
# Starred values were filed as active, the others as inactive; . = not tested or not shown; ! = not confirmed by another sample. Rule as the data show it: active = inhibition above about 50%; inactive = the rest.
SMILES,Pf apPOL block,mHTT CaM bind
O=C(NC1CCCCC1)N1CCN(c2ccc3nnc(-c4ccco4)n3n2)CC1,-1,-5
CCN(CC)C(=O)CC(c1ccc(N(C)C)cc1)c1c(OC)cc(OC)c2c(-c3ccccc3)cc(=O)oc12 (stereo not drawn),1,3
O=C(CCCc1ccccc1)N1CCCn2nc(-c3ccc(Cl)cc3)cc2C1,0,88*
COc1ccccc1[C@H]1C(c2cccc(Cl)c2)=NN(c2ccccc2)[C@@H]1CO,-9,66*
CN1C(=O)CCC2(CNC(=O)c3ccncc3)CCCC12 (stereo not drawn),-10,-2
CC[N+](C)(CC)CC(O)COC12CC3CC(CC(C3)C1)C2 (stereo not drawn),-6,-1
CCN(CC)c1ccc(CNC(=O)C2CCc3nc(N4CCC(C)CC4)ncc3C2)cc1 (stereo not drawn),-6,7
CCCn1ccc2sc(C)c(C(=O)N3CCN(c4ccccc4)CC3)c2c1=O,2,35
COc1ccc2c(c1)N(C)/C(=C1/OC(=S)N(C)C1=O)S2,.,-6
CCC1CN(C(=O)Nc2ccc(OC)cc2)c2ccccc2O1 (stereo not drawn),2,1
CC1(C)CC(=O)C2=C(C1)N=C1c3ccccc3C(=O)C1C2c1cccc([N+](=O)[O-])c1 (stereo not drawn),-2,51*!
Cc1ccc(C(=O)N2CCC3(CC2)NC(=O)c2ccc(F)cc2N3C)c(C)c1,-2,0
Cc1ccc2[nH]cc(CCN3CC(C(=O)Nc4ccc5c(c4)OCO5)CC3=O)c2c1 (stereo not drawn),0,35
C/C=C(\C)CN1CCN(C/C=C/c2ccccc2)CC1,7,7
CN(C)CC(O)COc1ccc(C(C)(C)CC(C)(C)C)cc1 (stereo not drawn),-2,99*
O=C(CSc1cn(Cc2ccc(Cl)cc2)c2ccccc12)Nc1ccc2c(c1)OCO2,-3,64*
CCOC(=O)NC(=O)C(=CNCc1cccs1)C(=O)OCC,-3,.
Cc1cc(C)c2ccc(NN)nc2c1O,-6,85*
CCn1c(-c2ccccc2)nc2ccccc21,6,-5
COc1cc(C)c(S(=O)(=O)Nc2ccccn2)cc1C,0,-2
COc1ccc(OC)c(C2C(C(=O)Nc3c(F)cccc3F)=C(C)NC3=C2C(=O)CCC3)c1 (stereo not drawn),-20,4
Cc1ccc(-c2nc(C=Nc3ccccn3)c(O)o2)cc1,-2,9
COc1ccc2[nH]cc(CCN3CC(C(=O)Nc4ccc(F)c(Cl)c4)CC3=O)c2c1 (stereo not drawn),-2,55*
O=C(Nc1nc(-c2nc3ccccc3s2)cs1)c1ccno1,5,-8
Cc1cc(C)cc(N2CC(C(=O)NCc3ccccc3)CC2=O)c1 (stereo not drawn),-3,5
SMILES,Pf apPOL block,mHTT CaM bind
COc1cccc2c1OC1(CCCCC1)N1N=C(c3cccs3)CC21 (stereo not drawn),-24,43
Cc1ccc([C@H]2C[C@H](O)[C@@H](n3cc(COC(=O)c4ccccc4)nn3)CN2Cc2cccs2)cc1,0,100*
O=C1/C(=C/c2ccc([N+](=O)[O-])cc2)Sc2ccccc21,89*,11
CCOC(=O)CCc1c(CC(=O)OCC)c[nH]c1C=NO,99*,.
COc1ccc(-c2nnc(C)c(NC3CCCC3)n2)cc1,-12,52*
CC(C)C1C(=O)N(Cc2cn(CCC3OCCCO3)nn2)CCS(=O)(=O)N1Cc1ccc(-c2cccc(CO)c2)cc1 (stereo not drawn),-7,46
Cc1cccc(N2CCC(C(=O)NCc3ccccn3)C2=O)c1 (stereo not drawn),-8,17
CCS(=O)(=O)c1ncc(Cl)c(C(=O)Nc2ccc(Oc3ccccc3)cc2)n1,-3,98*
CC(=O)c1ccc(N=Cc2cc(Br)cc(Cl)c2O)cc1,46,5
N#CC1=C(N)SC(N)=C(C#N)C1c1cccc2ccccc12,-9,16
COc1cccc(-c2noc(C3CCCN3C(=O)Nc3ccc(F)c(Cl)c3)n2)c1 (stereo not drawn),-1,58*
CC(C)(C)N=C1Nc2ccccc2CNC12CCN(C(=O)Cc1ccsc1)C2 (stereo not drawn),7,62*
COc1cccc(NC2=C(N3CCOCC3)C(=O)c3ccccc3C2=O)c1,14,38
CC1(C)CC(=C2C(=O)c3ccccc3C2=O)C=C2c3ccccc3C(=O)C21 (stereo not drawn),0,65*
O=C1CC(c2cccs2)CC(O)=C1C=NCCN1CCN(C(=O)c2ccccc2)CC1 (stereo not drawn),-8,7
CC(C)c1nn(-c2ccc(Cl)c(Cl)c2)c(C(C)C)c1C(=O)N1CCOCC1,-2,67*
Cc1cc(F)ccc1NC(=O)C1CCCN(c2nnc3ccc(Cl)cn23)C1 (stereo not drawn),-5,6
O=C1OC(c2cc(Cl)ccc2Cl)=N/C1=C\c1ccco1,86*,3
Cc1ccc(/C=C2\C(=O)Nc3ccc(Br)cc32)o1,0,75*
Cn1nc(-c2nc(-c3ccccc3)no2)c2c1CCN(C(=O)c1cccs1)C2,0,21
CCOCCCNC(=O)C1CCCN(c2nccnc2Oc2ccccc2)C1 (stereo not drawn),-2,-3
CC(=O)Nc1ccc(S(=O)(=O)Nc2ccc(C)cc2Br)cc1,-7,-2
Cc1cc(C(=O)Nc2cccc(-c3nc4ccccc4s3)c2)on1,54*,-2
C=C(C)CN(CC)C(=O)c1noc2c1CCc1ccc(OC)cc1-2,-3,-49
CSc1ccc(NC(=O)N2CCc3c(c(-c4nc(C)no4)nn3C)C2)cc1,-2,36
SMILES,Pf apPOL block,mHTT CaM bind
CCOc1ccc(NC(=O)/C(C#N)=C/c2cc(C)n(-c3cccnc3)c2C)cc1,-4,20
COC(=O)c1ccccc1SC(=O)c1cc(C(F)(F)F)cc(C(F)(F)F)c1,2,.
CCc1cccc(NC(=O)c2sc(C)nc2C)c1,-4,5
Cn1cnnc1Sc1ccc([N+](=O)[O-])c2ncccc12,5,2
CCC(=O)N1CCc2c(c(COCc3ccc(Cl)cc3)nn2C)C1,-14,52*
CCC(=O)N1CCc2cn(CC(C)C)c3cccc(c23)C1,-5,54*
COc1cccc(C2=NC3(CCN(C)CC3)NC(c3cc(Cl)ccc3O)C2)c1 (stereo not drawn),-4,52*
Cc1cc(C)cc(C(=O)N2CCCC(COc3ccc(C(=O)N4CCCC4)cc3)C2)c1 (stereo not drawn),21,17
Cc1cccc(C(=O)NC(Nc2ccc([N+](=O)[O-])cc2)C(Cl)(Cl)Cl)c1 (stereo not drawn),-1,38
CC1=C(C(=O)Nc2ccccn2)C(c2ccccn2)n2ncnc2N1 (stereo not drawn),-3,5
COc1ccc(C(C)NC(=O)CN(c2ccc([N+](=O)[O-])cc2)S(=O)(=O)c2ccccc2)cc1 (stereo not drawn),1,13
Cc1ccc([C@H]2C[C@@H](O)[C@H](n3cc(COC(=O)c4ccccc4)nn3)CN2Cc2cccs2)cc1,2,1
O=C1OC(/C=C/c2ccccc2)=NC/1=C/c1ccccc1[N+](=O)[O-],-3,-4
Cc1ccc(C(c2ccc(C)o2)c2cc3c(cc2[N+](=O)[O-])OCCO3)o1,-6,56*
CC(C)NC(=O)c1ccc(OCC2CCCN(C(=O)c3c(F)cccc3F)C2)cc1 (stereo not drawn),3,20
Cc1ccc(C2CC(=O)C3=C(C2)Nc2ccccc2NC3c2cccs2)cc1 (stereo not drawn),-3,18
CCCCn1c(-c2ccc(S(=O)(=O)N3CCOCC3)cc2)csc1=Nc1ccccc1,-5,12
Fc1ccc(N=Cc2ccccc2)cc1,9,.

# Source: PubChem
